A number with no mark means an inactive call.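 How the source made its calls: active means z-score of at least 1.8 in each of two replicates, scored against plate mean and spread of sample wells; inactive means the rest.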
Assay: galactose survival enhancers in mitochondrial complex I cybrids – cell-based, galactose medium, ATP luminescence, primary screen (AID 1645843);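 further: positive z means more ATP and so rescue of galactose-driven cybrid death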
Settings: complex I mutant cybrid cells, 72 h, stronger effect = higher value

Row | Compound | z-score
1 | O=C(Cn1ccc(-c2cccnc2)n1)Nc1ccnn1Cc1cccs1 | -0.545
2 | O=c1cc(-c2ccccc2Cl)nc(-c2ccc(CN3CCC[C@@H](O)C3)cc2)[nH]1 | -0.605
3 | CC(C)n1cc(C(=O)N2CCCC(c3ccccc3)C2)cn1 (stereo unspecified) | -0.54
4 | Cc1cc(C)c(C(=O)N2CCCCC2CCN2CCCC2=O)cc1C (stereo unspecified) | -0.46
5 | CCCC[C@@H]1C[C@@H]1C(=O)N1CCC(n2cc(C3CCCCC3)nn2)CC1 | 1.86
6 | COc1ccc2nc(Cn3cnc4sc(C)cc4c3=O)[nH]c2c1 | 0.395
7 | COc1ccccc1-c1noc(CN2CCOC2=O)n1 | 1.68
8 | CCC1CN(C(=O)c2cc(-c3cnn(C)c3)nc3c(C)cccc23)CCN1C (stereo unspecified) | -0.31
9 | CCCC(CCC)C(=O)N1CCC(n2cc(C(C)O)nn2)CC1 (stereo unspecified) | -0.47
10 | Cc1cc(-c2ccccc2C(F)(F)F)nc(N)n1 | -0.545
11 | O=c1c2ccc(C(F)(F)F)cc2ncn1CCC1CCCCN1C1CCCC1 (stereo unspecified) | -0.69
12 | Cc1cc(C)c(-n2cccn2)c(-c2nc3c(cnn3C(C)C)[nH]2)c1 | -0.485
13 | COc1ccc(-c2ccc3cc(Cl)ccc3n2)c(OC)c1 | 1.15
14 | CCOC(=O)c1ccc(N2CCC(c3ccccc3F)C2)nc1 (stereo unspecified) | -0.015
15 | CCCCc1cc(=O)[nH]c(-c2ccc(CN3CCC(F)(F)CC3)cc2)n1 | 0.255
16 | CCCCc1cn(C2CCN(C3CCCC(C)(C)C3)CC2)nn1 (stereo unspecified) | -0.56
